In PubChem BioAssay (NCATS):
Records with an inconclusive call do not appear. The source made the active and inactive calls. Calls come from the whole dose curve; as a rule, active = well fitted curve in the direction sought with a large enough effect; inconclusive = small, poorly fitted or top-dose-only effect, or another doubt; inactive = no such curve, though single readings can be large or run the other way. Numbered stars: 1 amine (or outer) side, 2 acyl side, 3 side chain; on linkers, the order of the positions; unused ones are H or OH. Bridge positions count the residues as written; N and C are the ends. Square brackets hold non-standard residues; d marks the D form. Peptide text beside a SMILES is read from it. I, II: the chains in the order shown. Actinocin(9to1) = Cc1c2oc3c(C)ccc(C(=O)[*:1])c3nc-2c(C(=O)[*:2])c(N)c1=O; NMeV = CN[C@H](C(=O)O)C(C)C; Sar = CNCC(=O)O

These compounds were tested against Protein phosphatase 1D (Homo sapiens) (UniProt O15297) (assay: Rhodamine-PBP qHTS Assay for Modulators of WT P53-Induced Phosphatase 1 (WIP1) (AID 1347425; note: % of control where 0% means no effect)). Conditions: recombinant WIP1, Rhodamine-PBP phosphate fluorescence, real-time; series mostly up to 57.5 µM; activity change, negative = inhibition: at the top concentration.
Source text: Assay Provider (PI): Nathan Coussens Ph.D.
National Center for Advancing Translational Sciences (NCATS), Rockville, MD
National Institute of Health (NIH), Bethesda, Maryland
WT P53-Induced Phosphatase 1 (WIP1) is a member of the magnesium-dependent serine/threonine protein phosphatase (PPM) family and is induced by P53 in response to DNA damage. In several human cancers, the WIP1 protein is overexpressed, which is generally associated with a worse prognosis. Although WIP1 is an attractive therapeutic target, no potent, selective, and bioactive small-molecule modulator with favorable pharmacokinetics has been reported. Phosphatase enzymes are among the most challenging targets for small molecules because of the difficulty of achieving both modulator selectivity and bioavailability. Another major obstacle has been the availability of robust and physiologically relevant phosphatase assays that are suitable for high-throughput screening.
Here, we describe two orthogonal biochemical WIP1 activity assays that utilize phosphopeptides from native WIP1 substrates. We optimized a RapidFire MS assay to quantify the enzymatically dephosphorylated peptide reaction product in a 384-well format. Additionally, a redshifted Rhodamine-PBP fluorescence assay was optimized in a 1,536-well format to enable real-time WIP1 activity measurements through the detection of the orthogonal reaction product, Pi. We validated these two optimized assays by quantitative high-throughput screening against the National Center for Advancing Translational Sciences (NCATS) Pharmaceutical Collection and used secondary assays to confirm and evaluate inhibitors identified in the primary screen.
SEQUENCE No. (e.g., 1, 2, 3, etc.); […] (e.g., Cells, Incubation, Reagent, etc.); VALUE; DESCRIPTION
1; Reagent; 3 uL; WIP1 (6.7 nM), Rh-PBP (13.3 uM), columns 1-48
3; Library Compounds; 23 nL; NCATS Pharmaceutical Collection, column 5-48
4; Control Compounds; DMSO in column 2, GSK2830371 (57.5 uM, final) in 3-fold serial dilutions in column 3, GSK2830371 (1.15 uM, final) in column 4
5; Time; 1 hr; incubation
6; Detection; fluorescence (f0); ViewLux, excitation filter = 525 nm, emission filter = 598 nm
7; Reagent; 1 uL; VEPP-pS-QETFS (40 uM), columns 2-48
8; Detection; fluorescence (f1); ViewLux, excitation filter = 525 nm, emission filter = 598 nm
NOTES (numbers refer to sequence above)
1 & 2; Black medium binding Greiner 1536-well plates (# 789176-F); assay buffer: 50 mM Tris-HCl pH 7.5, 30 mM MgCl2, 1mM TCEP, 0.1 mM EGTA, 75 ug/mL BSA; dispensed with a BioRaptr liquid handler (Beckman Coulter).
3 & 4; Kalypsys pintool (equipped with 1536 pinhead, Wako USA) transfer. Tip wash sequence: DMSO, methanol, 3 sec vacuum dry.
5; Room temperature incubation.
7; VEPPL-pS-QETFS in assay buffer dispensed with a BioRaptr; final reaction conditions: 5 nM WIP1, 10 uM VEPPL-pS-QETFS, 10 uM Rh-PBP, 50 mM Tris-HCl pH 7.5, 30 mM MgCl2, 1 mM TCEP, 0.1 mM EGTA, 75 ug/mL BSA.
8; Measurement taken at 1 min intervals for 11 min. Delta readout = f1 - f0.

Sequence of Protein phosphatase 1D (Homo sapiens) (O15297 whole entry, looked up): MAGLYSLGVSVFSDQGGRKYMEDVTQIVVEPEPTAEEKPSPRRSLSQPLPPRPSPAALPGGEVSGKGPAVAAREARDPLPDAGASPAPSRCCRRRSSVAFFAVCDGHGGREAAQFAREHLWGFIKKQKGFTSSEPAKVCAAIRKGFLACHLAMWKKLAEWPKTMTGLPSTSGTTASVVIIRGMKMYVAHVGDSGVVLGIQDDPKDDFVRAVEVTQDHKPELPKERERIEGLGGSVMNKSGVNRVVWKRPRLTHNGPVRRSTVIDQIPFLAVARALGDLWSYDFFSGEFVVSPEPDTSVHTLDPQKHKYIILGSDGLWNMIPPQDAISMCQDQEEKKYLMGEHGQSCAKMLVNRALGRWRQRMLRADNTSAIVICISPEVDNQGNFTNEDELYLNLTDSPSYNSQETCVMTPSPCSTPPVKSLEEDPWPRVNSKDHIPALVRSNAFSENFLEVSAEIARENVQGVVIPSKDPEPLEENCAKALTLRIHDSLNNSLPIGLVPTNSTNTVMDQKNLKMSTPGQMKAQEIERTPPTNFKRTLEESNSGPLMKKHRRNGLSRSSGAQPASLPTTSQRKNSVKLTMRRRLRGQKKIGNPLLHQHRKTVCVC

Row | Structure (SMILES) | activity change, negative = inhibition
1 | CO/N=C1\CN(c2nc3c(cc2F)c(=O)c(C(=O)O)cn3C2CC2)CC1CN (stereo not given) | 19.1% (inactive)
2 | CC(=O)O[C@]1(C(C)=O)CC[C@H]2[C@@H]3C[C@H](C)C4=CC(=O)CC[C@]4(C)[C@H]3CC[C@@]21C | 4.48% (inactive)
3 | CN(C)CC/C=C1/c2ccccc2COc2ccc(CC(=O)O)cc21 | 7.21% (inactive)
4 | Cc1c(C)n(CCN(C)C)c2ccc(C(=O)OCCN(C)C)cc12 | -5.2% (inactive)
5 | C#C[C@]1(O)CC[C@H]2[C@@H]3CCc4cc(OC5CCCC5)ccc4[C@H]3CC[C@@]21C | 23.3% (inactive)
6 | OCc1ccccc1O | 8.72% (inactive)
7 | C[C@@H]1C[C@H]2[C@@H]3CCC4=CC(=O)C=C[C@]4(C)[C@@]3(F)[C@@H](O)C[C@]2(C)[C@H]1C(=O)CO | -0.695% (inactive)
8 | C[C@H](O)C(=O)Nc1c(I)c(C(=O)NC(CO)CO)c(I)c(C(=O)NC(CO)CO)c1I | 5.56% (inactive)
9 | Cc1cc(O)c(C(C)C)cc1Cl | -17.3% (inactive)
10 | COc1cc2c(cc1OC)C(C(C(=O)N(CCc1ccc(OC)c(OC)c1OC)CCc1ccc(OC)c(OC)c1OC)c1ccccc1)=NCC2 (stereo not given) | -6.14% (inactive)
11 | Cc1ncc(CSSCc2cnc(C)c(O)c2CO)c(CO)c1O | 3.05% (inactive)
12 | CN(C(=O)CN(CCO)CC(=O)N(C)C(C)(C)Cc1ccccc1)C(C)(C)Cc1ccccc1 | 24.6% (inactive)
13 | Cc1ccc(Nc2c(F)cccc2Cl)c(CC(=O)O)c1 | -10.7% (inactive)
14 | CCC(C(=O)OCCN(CC)CC)c1ccccc1 (stereo not given) | 15.6% (inactive)
15 | CCCCCCCCCCCCCCCCOP(=O)([O-])OCC[N+](C)(C)C | 18.1% (inactive)
16 | COc1cc(N)c(Cl)cc1C(=O)NC1CCN(CCCOc2ccc(F)cc2)CC1OC (stereo not given) | 27.2% (inactive)
17 | C[C@H]1[C@H](NC(=O)/C(=N/OC(C)(C)C(=O)O)c2csc(N)n2)C(=O)N1S(=O)(=O)O (stereo in doubt) | 1.18% (inactive)
18 | COc1cccc2c1C(=O)c1c(O)c3c(c(O)c1C2=O)C[C@@](O)(C(C)=O)C[C@@H]3O[C@H]1C[C@H](N)[C@H](O)[C@H](C)O1 | 5.85% (inactive)
19 | CCCCCC=CCC=CCCCCCCCC(=O)OCC | 26.2% (inactive)
20 | C[C@H]1C[C@H]2[C@@H]3CCC4=CC(=O)C=C[C@]4(C)[C@@]3(Cl)[C@@H](O)C[C@]2(C)[C@@]1(O)C(=O)CO | 2.32% (inactive)

Row | Structure (SMILES) | activity change, negative = inhibition
21 | O=C(O)CCCCC(=O)O | 4.7% (inactive)
22 | c1ccc(OCc2ccc(CCCN3CCOCC3)cc2)cc1 | 16.3% (inactive)
23 | CCOC(=O)/C=C(C)/C=C/C=C(C)/C=C/c1c(C)cc(OC)c(C)c1C | 7.93% (inactive)
24 | C[C@]12C=CC(=O)C=C1CC[C@@H]1[C@@H]2[C@@H](O)C[C@@]2(C)[C@H]1CC[C@]2(O)C(=O)CO | 9.89% (inactive)
25 | Oc1ccc(O)cc1 | 8.15% (inactive)
26 | C=C(CC)C(=O)c1ccc(OCC(=O)O)c(Cl)c1Cl | -11.8% (inactive)
27 | O=C1OC(c2ccc(O)cc2)(c2ccc(O)cc2)c2ccccc21 | -0.897% (inactive)
28 | CC(C)(Oc1ccc(Cl)cc1)C(=O)O | 0% (inactive)
29 | Nc1ccc(C(=O)Nc2ccccc2N)cc1 | -7.03% (inactive)
30 | CC(O)C(=O)O (stereo not given) | -4.99% (inactive)
31 | CCOc1ccc(Cc2nccc3cc(OCC)c(OCC)cc23)cc1OCC | 37.6% (inactive)
32 | NC(CS)C(=O)O (stereo not given) | 15.3% (inactive)
33 | C[n+]1c2cc(N)ccc2cc2ccc(N)cc21 (tested in a mixture with another compound) | -12.5% (inactive)
34 | Cc1c2oc3c(C)ccc(C(=O)N[C@@H]4C(=O)N[C@H](C(C)C)C(=O)N5CCC[C@H]5C(=O)N(C)CC(=O)N(C)[C@@H](C(C)C)C(=O)O[C@@H]4C)c3nc-2c(C(=O)N[C@@H]2C(=O)N[C@H](C(C)C)C(=O)N3CCC[C@H]3C(=O)N(C)CC(=O)N(C)[C@@H](C(C)C)C(=O)O[C@@H]2C)c(N)c1=O (I: T[dV]P[Sar][NMeV] / II: T[dV]P[Sar][NMeV]; ester I:1-I:C, II:1-II:C; linker I:N-II:N via Actinocin(9to1)) | 9.5% (inactive)
35 | CN(C)CCCOc1nn(Cc2ccccc2)c2ccccc12 | -14.7% (inactive)
36 | CC(=O)Oc1ccc2c(c1)CC[C@@H]1[C@@H]2CC[C@]2(C)[C@@H](O)CC[C@@H]12 | -13.6% (inactive)
37 | CCCOC(C(=O)OC1CCN(C)CC1)(c1ccccc1)c1ccccc1 | 25.7% (inactive)
38 | CCN(CCCCOC(=O)c1ccc(OC)c(OC)c1)C(C)Cc1ccc(OC)cc1 (stereo not given) | 22.4% (inactive)
39 | CC1(C)O[C@@H]2C[C@H]3[C@@H]4C[C@H](F)C5=CC(=O)C=C[C@]5(C)[C@H]4[C@@H](O)C[C@]3(C)[C@]2(C(=O)CO)O1 | -9.89% (inactive)
40 | OC[C@H]1O[C@H](O[C@]2(CCl)O[C@H](CCl)[C@@H](O)[C@@H]2O)[C@H](O)[C@@H](O)[C@H]1Cl | 12.1% (inactive)
